Cruzain noTriton: blocks cruzain activity in detergent-free assay; P25779; purified cruzain, Z-FR-AMC fluorescence, no detergent; Potency, µM, for inactives: max response, negative = inhibition, most hits filed as inhibitors; 200,000 tested, 2.3% active; AID 1476;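 further: plate controls were enzyme without inhibitor for no effect and buffer without enzyme for full effect; nearly all actives have a fitted effect of over 40% in size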
Target sequence (P25779 123-467 limits assumed): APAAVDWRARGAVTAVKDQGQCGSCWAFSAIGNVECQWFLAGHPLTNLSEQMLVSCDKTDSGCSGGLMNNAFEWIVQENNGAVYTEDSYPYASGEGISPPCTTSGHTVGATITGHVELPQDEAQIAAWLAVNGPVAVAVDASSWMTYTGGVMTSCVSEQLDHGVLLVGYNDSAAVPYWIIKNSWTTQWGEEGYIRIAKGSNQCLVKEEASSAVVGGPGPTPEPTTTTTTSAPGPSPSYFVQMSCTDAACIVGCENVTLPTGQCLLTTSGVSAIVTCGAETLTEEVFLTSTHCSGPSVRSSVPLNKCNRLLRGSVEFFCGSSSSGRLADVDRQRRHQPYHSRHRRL
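Detergent-free condition (0.00005% Triton X-100) in acetate buffer pH 5.5 with DTT. 1.5 nM enzyme and compound were pre-mixed 15 min, then 2 uM Z-FR-AMC substrate added; reaction progress from fluorescence change between first and third reads (60 s).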
Cruzain Triton: blocks cruzain activity in presence of Triton detergent. purified cruzain, Z-FR-AMC fluorescence, 0.01% Triton. Potency, µM, for the others: max response, negative = inhibition, hits mostly inhibitors. 200,000 tested, 0.43% active. AID 1478;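 further: plate controls were neutral wells for no effect and buffer without enzyme for full effect; nearly all actives have a fitted effect of over 40% in size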
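Enzyme 1.5 nM, Z-FR-AMC 2 uM, NaOAc 100 mM pH 5.5, DTT 5 mM, Triton X-100 0.01%; 15 min RT compound preincubation; kinetic ex360/em450, 60 s delta.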
The depositor's hits bear a star; ? = inconclusive. The list is not random: actives were taken first. Their share in the collection is about 2.4%. The call rests on the fitted dose curve; in most records, active means well fitted curve in the direction sought with a large enough effect; inconclusive means small, poorly fitted or top-dose-only effect, or another doubt; inactive means no such curve, though single readings can be large; an effect the other way counts as inactive or inconclusive. Potency means the concentration at half of the fitted maximal effect.

SMILES	Cruzain noTriton	Cruzain Triton
COc1ccc(NC(=O)c2c(F)cccc2F)cc1S(=O)(=O)Nc1ccc(Br)cc1	16µM*	-3%
CCOCCSc1c(C)cnc2c1c(=O)n(C)c(=O)n2C	-8%	-3%
NC(=S)N/N=C/c1ccc2ccccc2c1	0.79µM*	2.2µM*
O=C(/C=C/c1ccco1)NC(=S)Nc1cccc([N+](=O)[O-])c1	32µM*	-16%
Cc1ccn2c(Nc3c(C)cccc3C)c(-c3ccsc3)nc2c1	?	-13%
COc1ccc2c(c1)-c1nc(NC(=O)c3ccc(OC)c(Br)c3)sc1CC2	10µM*	-8%
COc1ccc(C(=O)Nc2cc(C(=O)c3ccccc3)c(C)oc2=O)cc1	16µM*	13µM*
CCOC(=O)c1ccc(NC(=O)CC2S/C(=N/N=C/c3c[nH]c4ccccc34)NC2=O)cc1 (stereo not given)	?	-2%
C/C=C/COC(=O)c1[nH]c2c(c1C)C(=O)CC(c1ccc(N(C)C)cc1)C2 (stereo not given)	32µM*	-3%
CCn1c(=O)c(C(=O)NNS(=O)(=O)c2ccc(Cl)cc2)c(O)c2ccccc21	25µM*	-9%
CC(=O)c1ccc(NC(=O)COC(=O)c2c3c(nc4ccccc24)/C(=C\c2cccs2)CCC3)cc1	7.9µM*	5%
CC1(C)Cn2c(nnc2-c2ccccc2)S1	7%	8%
CCOc1ccc(Br)cc1S(=O)(=O)Nc1ccc(NC(=O)c2ccccc2C)cc1	?	-2%
CCc1ccc(NC(=O)CCn2c(-c3ccc(OC)cc3)cc(C(C)=O)c2C)cc1	6%	-7%
Cc1cccc(N=C2NC(=O)S/C2=C\c2ccco2)c1	?	-4%
CCOc1ccc(NC(=O)C(=O)NCC(c2cccnc2)N2CCc3ccccc32)cc1 (stereo not given)	-7%	-1%
COc1ccc(Nc2oc(-c3ccc(COc4ccccc4)o3)nc2C#N)cc1	?	2%
O=C(CCC(=O)OCC(=O)c1ccc([N+](=O)[O-])cc1)NC1CCCCC1	2%	-4%
CCN(CC)c1nn2c(=O)c(C(=O)NCc3cccc(OC)c3OC)cnc2s1	-9%	-11%
CC(C)c1ccc(/C=C/C(=O)NC2CCCCC2)cc1	8%	-2%
Cc1ccc(NC(=O)c2oc3ccc(S(=O)(=O)N4CCCCC4)cc3c2C)cc1C	6%	2%
Clc1ccc(CSCc2ccc(Cl)cc2Cl)c(Cl)c1	-4%	1%
Cc1ccccc1NC1=C/C(=N\S(=O)(=O)c2cccs2)c2ccccc2C1=O	?	-5%
Cc1ccc(/C=C/C(=O)OCC(=O)Nc2ccccc2Sc2ccccc2)cc1	13µM*	-6%
CCc1cccc(-n2nnc(-c3nsc(NC(=O)c4cccs4)n3)c2C)c1	13%	3%
SMILES	Cruzain noTriton	Cruzain Triton
COc1cc(/C=c2\sc3n(c2=O)CCCN=3)ccc1O	-2%	-4%
COc1cccc(C(=O)Nc2cc3cc(OC)ccc3oc2=O)c1	-1%	1%
COc1ccc(-c2noc(C3CC(=O)N(c4ccc(C)c(F)c4)C3)n2)c(OC)c1 (stereo not given)	?	-9%
O=C(Nc1ncc(Cc2cccc(Cl)c2)s1)c1ccc([N+](=O)[O-])cc1	?	-3%
Cc1nn(C(=O)c2ccccc2)c(C)c1Sc1ccc(Cl)cc1	3%	-6%
COC(=O)c1ccc(-n2nnc(-c3nc(-c4ccc5c(c4)OCO5)no3)c2C)cc1	-1%	1%
COc1ccc(C)cc1NC(=O)c1cc2c(s1)-c1ccccc1SC2	16µM*	-6%
COc1ccc(Cl)cc1NC(=O)CN1c2ccccc2S(=O)(=O)c2ccccc21	20µM*	-9%
O=C(CNC(c1ccccc1)c1ccccc1)Nc1cc([N+](=O)[O-])ccc1Cl	25µM*	-7%
Clc1ccc(-c2nnc(SCc3ccon3)o2)c(Cl)c1	-2%	-3%
CC(=O)Nc1ccc(C2=NN(Cc3nnc(-c4ccccc4)o3)C(=O)SC2)cc1	?	-8%
Nc1ccc(-c2ccc(Nc3cc(S(=O)(=O)O)c(N)c4c3C(=O)c3ccccc3C4=O)cc2)c(S(=O)(=O)O)c1	-1%	3%
Cc1cccc(N2CC(C(=O)Nc3nnc(SCC(=O)Nc4cc(C)on4)s3)CC2=O)c1 (stereo not given)	10µM*	-3%
CCNc1sc(C(=O)c2cccs2)c(N)c1C#N	-10%	1%
N#Cc1c(Sc2ncc(C(F)(F)F)cc2Cl)nsc1C/C=N\OCc1ccccc1Br	7.9µM*	-15%
Cc1ccc(S(=O)(=O)N2CCN(CC(=O)NC3CCCc4ccccc43)CC2)cc1C (stereo not given)	?	1%
FC(F)(F)c1cccc(N2Cc3ccccc3C2)c1	-5%	-4%
COc1ccc(C)cc1NC(=O)CN1C(=O)CCc2cc(S(=O)(=O)N3CCOCC3)ccc21	?	-1%
Cc1ccc(NC(=O)Cn2c(=O)n(Cc3ccccc3)c(=O)c3sc4ccccc4c32)cc1	-9%	-1%
Cc1cccc(OCC(=O)NCCc2nc3ccccc3[nH]2)c1C	3%	4µM*
Cc1ccccc1NC(=O)c1sc2nc3c(c(-c4ccco4)c2c1N)CCC3	-27%	-4%
CCn1c(=N)c(C(=O)NCc2ccccc2)cc2c(=O)n3cccc(C)c3nc21	14%	-6%
O=C(COc1cc(O)c2c(=O)cc(-c3ccccc3)oc2c1)c1ccc(F)cc1	13µM*	-4%
O=C(NC(=O)c1cccc(F)c1)Nc1ccc(-c2cc(C(F)(F)F)nn2-c2ccccc2)cc1	0%	-1%
COC(=O)c1ccc(CS(=O)(=O)c2ccccc2C)o1	16µM*	3%
SMILES	Cruzain noTriton	Cruzain Triton
O=C(COC(=O)C1CCCCC1)Nc1ccc(N2CCCCC2)cc1	-5%	-16%
O=C(CNc1cccc2ccccc12)N/N=C/c1cccc(Oc2ccccc2)c1	20µM*	0%
Cc1cc(-c2ccc(Cl)cc2)n2nc(N)nc2n1	12%	-10%
Cc1ccc(O)c(C(=O)c2cnc3onc(-c4ccc(F)cc4)c3c2)c1	13µM*	-4%
COC(=O)c1ccc(OCC2c3cc(OC)c(OC)cc3CCN2C(=O)Cc2ccc(OC)cc2)cc1 (stereo not given)	-1%	0%
COC(=O)N/N=C\c1ccc(-c2cc(Cl)c(Cl)cc2Cl)o1	?	-4%
O=C(/C=C/c1ccco1)NC(=S)Nc1ccc(O)c(-c2nc3ccccc3s2)c1	7.9µM*	0%
CC(CCC#N)[N+](=O)[O-] (stereo not given)	5%	-1%
CCCCCCCCC[n+]1cccc2c3ccccc3ccc21	-2%	-9%
Cc1cc(C)c(CN2C(=O)c3ccccc3S(=O)(=O)c3ccc(C(=O)OCC4CCCO4)cc32)c(C)c1 (stereo not given)	13µM*	-2%
C=C(C)CN=C1SC(C(=O)Nc2sc3c(c2C(=O)OC)CCC3)C(N)=C1C(N)=O (stereo not given)	-18%	-5%
